In PubChem BioAssay (NCATS):
Results filed as inconclusive are left out. Entries that show only a call come without a potency. Calls of active or inactive are those of the source. Calls come from the whole dose curve; as a rule, active = well fitted inhibition curve with a large enough effect; inconclusive = small, poorly fitted or top-dose-only effect; inactive = flat fitted curve, though single readings scatter.

Assay: qHTS to identify inhibitors of the type 1 interferon - major histocompatibility complex class I in skeletal muscle: primary screen against the NCATS LOPAC collection (AID 1347405);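 note: lytic HiBiT luminescence reporting HLA-B protein level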
Conditions: iHSKM muscle cells, IFN-b-induced MHC-I HiBiT luminescence, 24 h; series mostly up to 45.9 µM
Excerpt: Assay Submitter (PI): Travis B. Kinder Ph.D. & James Inglese Ph.D.
Assay Development and Screening Technology Laboratory (ADST)
National Center for Advancing Translational Sciences (NCATS), Rockville, MD
National Institute of Health (NIH), Bethesda, Maryland
Idiopathic inflammatory myopathies, collectively referred to as myositis, are a group of rare autoimmune diseases characterized by skeletal muscle inflammation, weakness, and usually accompanied by systemic pathologies of the skin, lungs, or vasculature. Current immunosuppressive therapies and glucocorticoids are often not curative and are accompanied by harsh side effects, especially in children with juvenile myositis. We initiated a drug repurposing and development program to identify more targeted, less toxic therapeutics to treat myositis. Although its cause is not known, muscle from a subset of patients have an abundance of the inflammatory type 1 interferon (IFN) and a down-stream product major histocompatibility complex class I (MHC class I), which are both thought to contribute to damage and weakness. We conducted quantitative high throughput screening on 6,576 compounds (4,679 unique) through a series of cell-based assays to identify those that inhibit the IFN-stimulated expression of MHC class I in muscle precursor cells (myoblasts). The compound identification and evaluation strategy utilized a primary screen with reporter-tagged MHC class I in genome-engineered myoblasts, ATP content counter screen for viability, HLA-ABC immunofluorescence secondary screen, and HLA-B RT-qPCR tertiary screen.
The primary screen utilized CRISPR/Cas9 genome-engineering of immortalized human myoblasts, C25cl48, where a pro-luminescent reporter HiBit was fused to the C-terminus of endogenous MHC class I allele HLA-B*08:01 (HLA-B HiBit myoblasts). HiBit is an 11 amino acid fragment of NanoLuc luminescent reporter (Promega Corporation), and when complexed to the larger LgBit fragment, the reconstituted enzyme produces light in the presence of furimazine substrate (Schwinn et al., 2018). Briefly, HLA-B HiBit myoblasts were plated into 1536-well plates, treated with 4.0 ng/ml human IFN-beta and 1,280 compounds from the Library of Pharmacologically Active Compounds 1280 library (LOPAC1280, Sigma Aldrich) in a 7-point, 1:4.3 titration with a high final concentration of 46 uM. After 24 hrs of treatment, cells were assayed by Nano-Glo HiBiT Lytic Detection System (Promega) and luminescence measured by a ViewLux 1430 Ultra HTS (Perkin Elmer).
Schwinn MK, Machleidt T, Zimmerman K, Eggers CT, Dixon AS, Hurst R, Hall MP, Encell LP, Binkowski BF, Wood K V. 2018. CRISPR-Mediated Tagging of Endogenous Proteins with a Luminescent Peptide. ACS Chem Biol 13:467-474. doi:10.1021/acschembio.7b00549
PROTOCOL TABLE (as described by Inglese et al., 2007)
SEQUENCE No. (e.g., 1, 2, 3, etc.); […] (e.g., Cells, Incubation, Reagent, etc.); VALUE; DESCRIPTION
1a; Cells; 5 uL; Use a Multidrop Combi (Thermo Scientific) to seed 350 cells/well into nine Greiner 1536 well white/solid bottom, high base, TC plates in 5 ul/well of iHSKM growth medium (GM) without dexamethasone into columns 1+2. Add metal lids with gas-exchange holes
1b; Cells; 5 uL; Use a Multidrop Combi (Thermo Scientific) to seed 350 cells/well into nine Greiner 1536 well white/solid bottom, high base, TC plates in 5 ul/well of iHSKM GM without dexamethasone + 4 ng/ml IFN-b into columns 3 - 48. Add metal lids with gas-exchange holes
2; Incubate; 1 hr; Incubate at 37 C, 5% CO2, 95% RH
3; Compounds; 23 nl; Use Pin Tool (Wako) to transfer DMSO control, ruxolitinib IFN-b inhibitor control [High Concentration = 80 uM final, 16-pt, 1:2 in duplicate], and library compounds in DMSO
4; Incubate; 24 hrs; Incubate at 37 C, 5% CO2, 95% RH
5; Dispense; 2.5 ul; Use BioRAPTR FRD (Beckman Coulter) to add HiBit lytic reagent
6; Incubate; 10 min; Incubate in the dark at ambient temperature for lysis
[…]
Potency is the fitted concentration of half-maximal effect.

Structure (SMILES) | Potency
CC(Cc1ccc(OCC(=O)O)cc1)NCC(O)c1cccc(Cl)c1 (stereo not given) | inactive
CC(C)(C)OC(=O)NC1[C@H]2CNC[C@@H]12 (stereo not given in full) | inactive
CCOC(=O)c1ncn2c1[C@@H]1CCCN1C(=O)c1cc(OC)ccc1-2 | inactive
CCCn1c(=O)c2[nH]c(C3CCCC3)nc2n(CCCOC(=O)c2ccc(S(=O)(=O)F)cc2)c1=O | inactive
CN1CCC(c2c[nH]c3ccc(O)cc23)CC1 | inactive
CCNC(=O)[C@H]1O[C@@H](n2cnc3c(N)ncnc32)[C@H](O)[C@@H]1O | inactive
Oc1ccc2c3c1O[C@H]1c4[nH]c5ccccc5c4C[C@@]4(O)C(C2)N(CC2CC2)CCC314 (stereo not given in full) | inactive
C[N+]1(C)CCN(c2ccccc2)CC1 | inactive
NCCc1ccc(S(=O)(=O)F)cc1 | inactive
COc1ccc2c(c1O)-c1cccc3c1[C@@H](C2)N(C)CC3 | inactive
C[C@H](N)Cc1cccc(C(F)(F)F)c1 | inactive
COC(=O)N1CCN(C(=O)Cc2ccc(Cl)c(Cl)c2)C(CN2CCCC2)C1 (stereo not given) | inactive
C#CCN[C@H](C)Cc1ccccc1 | inactive
O=S1(=O)N(CCN2CC=C(c3c[nH]c4cc(F)ccc34)CC2)c2cccc3c2N1CCC3 | inactive
O=C1/C(=C/c2ccccc2)C[C@@]2(O)[C@H]3Cc4ccc(O)c5c4[C@@]2(CCN3CC2CC2)[C@H]1O5 | 2 µM (active)
O=C1C=CC(=O)C=C1 | inactive
COc1ccc2[nH]cc(CCN)c2c1 | inactive
CCCC[N+]1(C)C2CC(OC(=O)[C@H](CO)c3ccccc3)CC1C1OC12 (stereo not given in full) | inactive
O=[N+]([O-])/C=C/c1ccc2c(c1)OCO2 | 7.08 µM (active)
CN(N=O)c1ccc(O)c(O)c1 | inactive

Structure (SMILES) | Potency
CN1CC[C@@]2(C)c3cc(OC(=O)Nc4ccccc4)ccc3N(C)[C@@H]12 | inactive
[Cl-].[Cl][Pt].[NH2-].[NH2-].c1ccncc1 | inactive
CN1CC[C@@]2(C)c3cc(O)ccc3N(C)C12 (stereo not given in full) | inactive
Cc1sc2ccccc2c1CC1=NCCN1 | inactive
N=C(N)c1ccc(CS(=O)(=O)F)cc1 | inactive
NC(=O)c1ccc(OCC(O)CN2CC=C(c3ccc(F)cc3)CC2)cc1 (stereo not given) | inactive
OC1CCCCC1N1CCC(c2ccccc2)CC1 (stereo not given) | inactive
Cc1o[nH]c(=O)c1CC(N)C(=O)O (stereo not given) | inactive
COc1ccc(CNC(=O)/C=C/c2ccc3[nH]cc(CCN(C)C)c3c2)cc1 | inactive
C[C@H](Cc1ccc2c(c1)OC(C(=O)O)(C(=O)O)O2)NC[C@H](O)c1cccc(Cl)c1 | inactive
NC(=O)c1cc(N2CC2)c([N+](=O)[O-])cc1[N+](=O)[O-] | inactive
COc1ccc(OC)c(C(O)C(C)N)c1 (stereo not given) | inactive
COc1ccc2[nH]c3c(c2c1)CCNC3 | inactive
C[N+]1(C)CCc2cc3c(cc2[C@H]1[C@@H]1OC(=O)c2c1ccc1c2OCO1)OCO3 | inactive
CCCN(CCC)C1Cc2cc(OC)c(OC)cc2C1 | inactive
NC(=O)CI | inactive
CC(N)Cc1c[nH]c2ccc(O)cc12 (stereo not given) | inactive
OCc1cnc[nH]1 | inactive
C[N+](C)(C)CCOC(=O)CBr | inactive
Nc1cc2c(ncn2CCOCP(=O)(O)O)c(=O)[nH]1 | inactive
